# Hit rate of the full screen: of about 69,000 compounds, about 950 (1.4%) showed an effect of 50% or more. The list comes from a sample in which strong results are over-represented; it also holds similar structures and randomly drawn compounds.
# Tested on: Mycobacterium tuberculosis
# Assay: Cornell M. t heat shock assay; note: in the data most compounds retested in dose-response had high values
# Type: functional, organism-based
# Set-up: dose or concentration left out as unconfirmed
row,SMILES,Percent Effect
1,Cc1nc(CN(C)C)cc(N2CCCC(COc3ccc(F)cc3)C2)n1 (stereo not drawn),82.2%
2,Cc1nc(C2CCCN2Cc2cc(Cl)c3c(c2)OCCCO3)no1 (stereo not drawn),45.55%
3,CS(=O)(=O)N[C@@H]1CCO[C@]2(CCN(C(=O)c3cscn3)C2)C1,-9.704%
4,Cl.O=C(NC1CCCC1)c1cc(C2CCCNC2)n[nH]1 (stereo not drawn),2.974%
5,CCN1C[C@@H]2[C@@H](OC)CCN(S(=O)(=O)c3ccccc3)[C@@H]2C1.O=C(O)C(F)(F)F,-5.885%
6,Cc1cc(NC(=O)CCc2ccsc2)n(C)n1,89.31%
7,CCOc1ccccc1-c1cc(N)[nH]n1.Cl,-11.82%
8,O=C(NCCc1cccc(F)c1)C1(n2cnnn2)CCCCC1,90.07%
9,O=C1CN(Cc2nnc(-c3ccc(Br)o3)o2)CCN1,51.83%
10,Cc1ccc(-c2nc(CN3CCCC(Cn4cncn4)C3)cs2)o1 (stereo not drawn),9.33%
11,O=C(c1cc[nH]n1)N1CCc2ncnc(NCc3ccccn3)c2CC1,-1.441%
12,Cc1ccnc(NC(=O)C2(n3cnnn3)CCCCC2)c1,-14.84%
13,CC(C)N(C)CC(=O)Nc1nccn1Cc1ccccc1Cl,70.24%
14,Cc1csc(CN2CCC[C@]3(C[C@@H](Oc4ccccn4)CO3)C2)n1.O=C(O)C(F)(F)F.O=C(O)C(F)(F)F,-18.33%
15,CC(=O)NCCNc1nc(-c2ccccn2)nc2c1c(C)nn2C,-12.81%
16,Cl.Cl.c1ccc(COC[C@@H]2CCC[C@@]23CNCCO3)nc1,33.86%
17,Cc1cccc(CN(Cc2ccccn2)Cc2ncc(C(C)(C)C)o2)c1,77.52%
18,Cc1nc(CN2CCc3nc(N4CCCC4)nc(NC(C)C)c3C2)cs1,104.3%
19,CN(C)Cc1cc(C2CCN(C(=O)C3CCCNC3)CC2)nn1C.Cl (stereo not drawn),-6.1%
20,CCC(NC(=O)Nc1ccc(OC)c(C)c1)c1ccncc1 (stereo not drawn),91.94%
21,Cc1cc(C)n(CC2CCCN2CCCS(C)(=O)=O)n1 (stereo not drawn),7.273%

row,SMILES,Percent Effect
1,COc1ccc(CN2CCN(c3ncc(Cl)cn3)CC2)cc1,-15.93%
2,COCCN1CCc2c(c(COc3cccnc3)nn2C)C1.O=C(O)C(F)(F)F.O=C(O)C(F)(F)F,5.842%
3,NC(=O)N1CCC2(CCN(C(=O)c3cccnc3)CC2)C1.O=C(O)C(F)(F)F,-5.676%
4,CCN(CC)c1nc(Nc2cccc(C(=O)O)c2)nc2ccccc12,-2.465%
5,COc1cccc(S(=O)(=O)NC(=O)CC2CCCC2)c1,1.853%
6,Cc1sc2nc(CCN)nc(N(CCN(C)C)CC3CCCO3)c2c1C (stereo not drawn),-25.67%
7,Cc1cnc(NC(=O)c2cccc(CN(C)Cc3snnc3C)c2)s1,9.507%
8,CCC(=O)N1CCc2[nH]cnc2C12CCN(C(=O)CCS(C)(=O)=O)CC2,77.54%
9,CC(NC(=O)CCn1c(=O)oc2ccccc21)c1ccccn1 (stereo not drawn),-6.717%
10,O=C(NC[C@]12COC[C@H]1CN(C1CCOCC1)C2)c1ccco1.O=C(O)C(F)(F)F,-7.738%
11,Fc1ccc(OCc2nnc([C@H]3CCN(Cc4ccncc4)C3)o2)cc1,43.75%
12,CNC(=O)CN1CCOCC2(CCCN(CCc3ccccc3)C2)C1.O=C(O)C(F)(F)F.O=C(O)C(F)(F)F (stereo not drawn),-11.41%
13,Cc1nc(Nc2ccccn2)cc(C2CCCN2Cc2ncc[nH]2)n1 (stereo not drawn),21.63%
14,COCCN1CCC2(CC1)CC(NCc1ccc(C)s1)c1ccccc12.O=C(O)C(F)(F)F.O=C(O)C(F)(F)F (stereo not drawn),1.76%
15,Cc1nc(CN2CCO[C@@H]3CN(Cc4ccccn4)CC[C@@H]3C2)cs1.O=C(O)C(F)(F)F.O=C(O)C(F)(F)F,-0.9653%
16,COc1ncc(CN2CCCC(c3[nH]ncc3S(C)(=O)=O)C2)cn1 (stereo not drawn),-20.65%
17,CCc1cnc(CN(C)C2CCN(CC(=O)Nc3nccs3)C2)o1 (stereo not drawn),61.16%
18,c1ccc(C2CCCN(c3cncc(-n4cccn4)n3)CC2)cc1 (stereo not drawn),6.437%
19,CC(C)Oc1cccc(CNC(Cc2ccsc2)c2nccs2)c1.Cl (stereo not drawn),2.523%
20,CCOC(=O)C1CCN(C(=O)c2cc(Br)ccc2-n2cnnn2)CC1,2.973%
21,COCCN1CCC2(CC1)CN(C(=O)c1ccco1)CCO2.O=C(O)C(F)(F)F,-23.42%

row,SMILES,Percent Effect
1,CCCc1cc(C(=O)NCCC2=CCCCC2)[nH]n1,8.132%
2,Cc1nc(C)n(CC2CCCN(CC(=O)Nc3nncs3)C2)n1 (stereo not drawn),11.86%
3,CCOC(=O)N1CCN(c2nc(CCN)nc3sc(C)c(C)c23)CC1,82.82%
4,CC(C)C[C@H](N)c1nnc(SCC(=O)Nc2ccc(Br)cc2)o1.Cl,9.958%
5,CC(=O)N1N=C(c2ccccc2)OC1C(=O)NCCOc1ccccc1 (stereo not drawn),46.95%
6,CC1COC2(CCN(C(=O)Cc3ccncc3)CC2)C1.O=C(O)C(F)(F)F (stereo not drawn),19.29%
7,c1sc(C2CCCC2)nc1CN1CCn2c(nnc2C2CC2)C1,55.31%
8,Cc1csc(C2(NCc3csc(C4CC4)n3)CCCC2)n1,41.22%
9,CO[C@H]1C[C@@H]2CN(C(=O)c3n[nH]c4c3CCCC4)C[C@@H]2C1,-12.29%
10,CN1CCC(CNC(=O)c2cccc(NC(N)=O)c2)c2ccccc21 (stereo not drawn),13.83%
11,Cn1ccc(C(=O)Nc2nccn2Cc2ccccc2Cl)cc1=O,54.71%
12,COCC1CN(CC2CC2)Cc2nccn2C1.O=C(O)C(F)(F)F (stereo not drawn),-7.797%
13,CC(C)c1nn(C)cc1CNC1CCOc2ccccc21.Cl (stereo not drawn),-5.42%
14,CC(C)C(=O)Nc1cc(C(C)(C)C)nn1-c1ccccn1,4.241%
15,CCn1nc(C)c(CNC(=O)c2nnc3ccc(Cl)cc3n2)c1C,42.92%
16,Cc1nnc2n1CCN(Cc1csc(-c3cnn(C)c3)n1)C2,-22%
17,Cc1nc(Cc2ccc(F)cc2)cc(C2COCCN2)n1.Cl (stereo not drawn),12.05%
18,COc1ccc(NC(=O)Cn2nc(C)c(C(C)=O)c2C)cc1,105.6%
19,CS(=O)(=O)NCc1cn2c(n1)CN(Cc1cccnc1)CC2.O=C(O)C(F)(F)F.O=C(O)C(F)(F)F,42.6%
20,COCC(C)(CCO)NC(=O)Nc1cccc(Br)c1C (stereo not drawn),16.48%
21,CC1(c2ccccc2)CCCN(Cc2nnc(-c3cccnc3)o2)C1 (stereo not drawn),31.3%

# From ChEMBL document CHEMBL3988442, “University of Dundee, Small-Polar-MMV Screening Library” (2021)
